This is an account of results in PubChem BioAssay.

The nature of experiment [1]: A549 cell viability effects, profiling panel, calcein-AM fluorescence, 48 h, basal (AID 1162). The following applies: higher = more signal.
Experiment [2] can be described thus: adipocyte viability effects, profiling panel, cell-based, 3T3-L1 adipocytes, calcein-AM fluorescence, 48 h, basal (AID 1163). The settings on record: 3T3-L1 adipocytes viability, higher = more signal.
A short description of experiment [3]: HepG2 cell viability effects, profiling panel, calcein-AM fluorescence, 48 h, basal (AID 1164). The settings on record: higher = more signal.
Experiment [4] in a line: MM1S cell viability effects, profiling panel, calcein-AM fluorescence, 48 h, basal (AID 1165).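 Note: viability of MM1S multiple myeloma cells under basal unstimulated conditions.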 The settings on record: higher = more signal.
Experiment [5] can be described thus: basal RPMI8226 viability, no added stimulus, profiling panel, cell-based, calcein-AM fluorescence, 48 h, PK04 Diversity Set (AID 1166).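 Note: cells grown under basal conditions without added stimulus.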 The following applies: RPMI8226 myeloma viability, higher = more signal.
Experiment [6] can be described thus: basal HepG2 mitochondrial membrane potential changes, profiling panel, cell-based, JC-1 fluorescence, 24 h, 100 nL compound (AID 1167). The settings on record: higher = more signal.
Experiment [7] in a line: basal 3T3-L1 adipocyte mitochondrial potential changes, profiling panel, cell-based, JC-1 fluorescence, 3T3-L1 adipocytes, 24 h, 100 nL compound (AID 1168). The following applies: JC-1 mitochondrial fluorescence, higher = more signal, called active from +8 up or from −8 down.
Experiment [8] can be described thus: basal RPMI8226 mitochondrial membrane potential changes, profiling panel, cell-based, JC-1 fluorescence, 24 h, 100 nL compound (AID 1169). The settings on record: RPMI8226 myeloma, JC-1 mitochondrial potential fluorescence, higher = more signal.
Experiment [9] is described as follows: basal MM1S mitochondrial membrane potential changes, profiling panel, cell-based, JC-1 fluorescence, 24 h, 100 nL compound (AID 1170). The settings on record: higher = more signal.
The nature of experiment [10]: A549 lung cancer cell viability effects, profiling panel, resazurin fluorescence, 24 h, PK04 Diversity Set (AID 1171). The following applies: higher = more signal, called active from +8 up or from −8 down. (In general: Alamar Blue is a resazurin reagent that responds to reducing activity.)

Activity calls are given as the source filed them.
Note: test concentration not given here.

Regarding `C=CCC(OC(C)=O)[C@@H]1[C@@H](N(Cc2ccc(-c3cccc(C(F)(F)F)c3)o2)C(=O)Cc2ccc(F)cc2)c2cc(OCCCO)ccc2N1C(=O)c1ccc(-c2ccccc2)cc1` (stereo not given in full), the z-score in experiment [1] is 0.468; in experiment [2] it was 0.145; in experiment [3], 0.536; in experiment [4] it was 1.16; in [5], -0.147; in [6] it was 1.88. Also, the z-score in [7] was -1.64 (inactive); in experiment [8] it was -0.582; in [9], 0.286; in [10], 0.303 (inactive).

With `CCCC[C@@H]1C[C@H]1[C@@H](NC(=O)c1ccccc1)c1ccccc1C(F)(F)F`, the z-score is -0.407 in [1]; 0.128 in experiment [2]; -0.0379 in [3]; -1.69 in experiment [4]; -0.947 in experiment [5]; -1.06 in [6]. Moreover, the z-score in experiment [7] was -0.895 (inactive); in [8], -0.472; in experiment [9], -0.573; in experiment [10], 2.38 (inactive).

On to `C=CCC(OC(C)=O)[C@@H]1[C@@H](N(Cc2cc3ccccc3o2)C(=O)c2ccc(C)cc2)c2cc(OCCCO)ccc2N1C(=O)c1ccc2ccccc2n1` (stereo not given in full), for which the z-score in [1] was 2.73; in [2], 0.362; in experiment [3], 1.54; in [4] it was 0.906; in [5], 1.09; in [6], 2.46. For the same molecule, the z-score in [7] was 1.5 (inactive); in experiment [8], 0.648; in experiment [9], 1.19; in [10], 1.66 (inactive).

As for `CN1C(=O)C2C=CC(C(O)c3ccc(N(C)C)cc3)N(Nc3ccc([N+](=O)[O-])cc3[N+](=O)[O-])C2C1=O` (stereo not given), the z-score in experiment [1] is 1.09; in [2], -0.459; in experiment [3] it was -0.0167; in [4], -0.126; in experiment [5], -0.4; in experiment [6] it was -0.672. The z-score is -1.06 (inactive) in experiment [7], 0.0429 in experiment [8], -0.0883 in experiment [9] and 0.0697 (inactive) in experiment [10].

Turning to `CC(=O)NCCCC[C@@H]1NC(=O)[C@H]2C[C@@H](C(=O)NCCCCCCN(C)C)[C@@H](c3ccc(O)cc3)N2C1=O`, the z-score in experiment [1] was -0.345; in experiment [2] it was 1.03; in experiment [3], -1.23; in experiment [4] it was -0.327; in [5] it was -0.551; in experiment [6] it was -0.755. In addition, the z-score in experiment [7] was 0.154 (inactive); in [8], 0.669; in [9] it was 0.116; in experiment [10], -1.27 (inactive).

Consider `Cc1ccc(N2C(=O)c3ccccc3[C@](C)(C(=O)NCC(C)C)[C@@H]2c2ccc(CO)cc2)nc1`, for which the z-score in experiment [1] was -0.535; in [2], -0.672; in experiment [3], -0.712; in experiment [4], -0.359; in experiment [5], 0.256; in experiment [6], -0.481. Also, the z-score in experiment [7] was -0.74 (inactive); in experiment [8], -0.0498; in experiment [9], -0.634; in [10] it was 0.606 (inactive).

For the molecule `COCC(=C=CC[C@H](O)c1ccc(OCCO)cc1)C[C@H](O)c1ccccn1`, the z-score in experiment [1] is 0.905; in [2], -0.518; in experiment [3], 0.0126; in experiment [4] it was 0.682; in experiment [5], 0.237; in experiment [6] it was 1.79. Further, the z-score is 1.09 (inactive) in experiment [7], -0.145 in experiment [8], -0.116 in [9] and 1.02 (inactive) in [10].

Regarding `C[C@H]1NC(=O)[C@@H](C)NC(=O)[C@@]23C(=O)N[C@@H](Cc4ccccc4)C2[C@H](C)[C@@]2(C)O[C@H]2C3/C=C/C/C=C\CNC1=O` (stereo not given in full), the z-score was 0.0575 in experiment [1]; 0.43 in experiment [2]; 0.205 in experiment [3]; -0.0933 in experiment [4]; -0.0009 in experiment [5]; 1.24 in experiment [6]. Also, the z-score in experiment [7] was 0.408 (inactive); in experiment [8] it was -0.266; in experiment [9] it was 1.66; in experiment [10] it was 0.381 (inactive).

For the molecule `CO[C@H]1COC(=O)CC=C[C@H](C)[C@@H](OC)COC(=O)[C@H](Cc2ccccc2)NC(=O)CC=C[C@@H]1C`, the z-score is 0.0767 in experiment [1]; 1.57 in experiment [2]; 0.219 in [3]; 0.196 in experiment [4]; 0.988 in experiment [5]; 0.566 in experiment [6]. The z-score in experiment [7] was 0.746 (inactive); in experiment [8], -0.0213; in experiment [9] it was 1.14; in experiment [10] it was 0.345 (inactive).

Consider `[N-]=[N+]=NCc1ccccc1C[C@@]1(C(=O)N2CCOCC2)N=C(c2ccc(OCCCO)cc2)O[C@@H]1c1ccccc1N=[N+]=[N-]`, for which the z-score in [1] was -0.884; in experiment [2] it was 0.913; in experiment [3], -0.848; in experiment [4], -2.19; in experiment [5], -2.3; in [6], 0.944. Also, the z-score in experiment [7] is 1.11 (inactive); in [8], -0.982; in [9], -0.891; in experiment [10] it was -1.75 (inactive).

Take `CO[C@H]1COC(=O)[C@H](C)NC(=O)CC=C[C@@H](C)[C@H](NS(=O)(=O)c2ccc(C)cc2)COC(=O)CC=C[C@@H]1C`: the z-score is -0.199 in experiment [1]; 1.76 in experiment [2]; -0.261 in [3]; 0.436 in [4]; 0.769 in [5]; 0.645 in experiment [6]. Also, the z-score in experiment [7] was -0.236 (inactive); in [8], -0.081; in experiment [9] it was 0.753; in experiment [10] it was 0.317 (inactive).

Regarding `COC(=O)Cn1c(C(=O)N2CCCC2)cc2c1C[C@H]1CN(C(=O)c3ccccc3)[C@@](Cc3ccc(OC)cc3)(C(=O)OC)[C@@H]21`, the z-score in experiment [1] was -0.643; in experiment [2] it was -0.574; in experiment [3], 0.0447; in experiment [4], -1.72; in [5] it was -2.24; in experiment [6], 1.49. Also, the z-score is -1.1 (inactive) in experiment [7], -0.623 in experiment [8], -1.95 in [9] and -1.09 (inactive) in experiment [10].
